In the supplement of paper PMC9262897, “Low-cost anti-mycobacterial drug discovery using engineered E. coli” (Nature Communications, 2022):
Where a name gives a salt, the structure may show the parent alone. ± gives the standard deviation of the averaged measurements.

Legend:
Assay in all cases: growth (OD600 after 10 h); higher = more growth (less inhibition)
[1] = tested on: E. coli TESEC Alr+ wild-type control; settings: compound 0.1 mM; raw OD600 reference: median of DMSO wells 0.241, cell-free background 0.041
Description: (§1)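 TESEC Mtb Alr E. coli, or the Alr+ wild-type control, in 384-well plates with Prestwick library compounds at 0.1 mM and 1% DMSO, across arabinose induction levels of 1E3 to 1E7 nM. Growth is read as OD600 after 10 h at 37 °C in triplicate biological replicates.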

[2] = tested on: E. coli TESEC Mtb Alr; settings: compound 0.1 mM
Description: as §1

[3] = tested on: E. coli TESEC Mtb Asd; settings: compound 0.1 mM
Description: (§2)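 TESEC E. coli strains in which the native enzyme is deleted and replaced by arabinose-inducible Mtb Asd, DapB, CysH or TrpD, each grown in its selective medium. Strains were screened against the Prestwick library at 0.1 mM and 1% DMSO in 384-well format at low and high arabinose induction. Growth is read as OD600 after 10 h in triplicate.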

[4] = tested on: E. coli TESEC Mtb DapB; settings: compound 0.1 mM
Description: as §2

[5] = tested on: E. coli TESEC Alr+ wild-type control; settings: compound 0.1 mM; raw OD600 reference: median of DMSO wells 0.49, cell-free background 0.052
Description: (§3)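 TESEC Mtb Alr E. coli (ΔaraC ΔtolC ΔentC Δalr ΔdadX, arabinose-inducible Mtb Alr) or the Alr+ wild-type control strain, grown in defined M9-fructose medium without D-alanine in 96-well plates with Prestwick library compounds at 0.1 mM and 1% DMSO. Low Alr induction is 0.1 µM arabinose and high induction is 10 mM arabinose.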

[6] = tested on: E. coli TESEC Mtb Alr; settings: compound 0.1 mM; remark: listed apart in the source
Description: as §3

[7] = arabinose 1000 nM, raw OD600 reference: median of DMSO wells 0.294, cell-free background 0.041
[8] = arabinose 10000 nM, raw OD600 reference: median of DMSO wells 0.264, cell-free background 0.041
[9] = arabinose 100000 nM, raw OD600 reference: median of DMSO wells 0.201, cell-free background 0.041
[10] = arabinose 1000000 nM, raw OD600 reference: median of DMSO wells 0.193, cell-free background 0.041
[11] = arabinose 10000000 nM, raw OD600 reference: median of DMSO wells 0.146, cell-free background 0.041
[12] = arabinose induction (level): High, raw OD600 reference: median of DMSO wells 0.331, cell-free background 0.041
[13] = arabinose induction (level): Low, raw OD600 reference: median of DMSO wells 0.417, cell-free background 0.041
[14] = arabinose induction (level): High, raw OD600 reference: median of DMSO wells […], cell-free background 0.041
[15] = arabinose induction (level): Low, raw OD600 reference: median of DMSO wells 0.227, cell-free background 0.041
[16] = arabinose 100 nM, raw OD600 reference: median of DMSO wells 0.413, cell-free background 0.052
[17] = arabinose 10000000 nM, raw OD600 reference: median of DMSO wells […], cell-free background 0.052

| Structure (SMILES) | growth [1] | growth [2, 7] | growth [2, 8] | growth [2, 9] | growth [2, 10] | growth [2, 11] | growth [3, 12] | growth [3, 13] | growth [4, 14] | growth [4, 15] | growth [5] | growth [6, 16] | growth [6, 17] |
| --- | --- | --- | --- | --- | --- | --- | --- | --- | --- | --- | --- | --- | --- |
| Cc1ccsc1/C=C/C1=NCCCN1C [Morantel tartrate] | 0.248 ± 0.0087 | 0.306 ± 0.0079 | 0.252 ± 0.0038 | 0.204 ± 0.012 | 0.176 ± 0.0069 | 0.1525 ± 0.00097 | 0.358 ± 0.016 | 0.379 ± 0.034 | 0.205 ± 0.038 | 0.294 ± 0.089 | 0.513 ± 0.029 | 0.409 ± 0.0089 | 0.259 ± 0.17 |
| CNCC[C@@H](Oc1ccccc1C)c1ccccc1 [Tomoxetine hydrochloride] | 0.216 ± 0.0098 | 0.254 ± 0.0027 | 0.272 ± 0.0044 | 0.211 ± 0.019 | 0.139 ± 0.0019 | 0.173 ± 0.0034 | 0.205 ± 0.024 | 0.294 ± 0.021 | 0.18 ± 0.0036 | 0.263 ± 0.047 | 0.441 ± 0.016 | 0.407 ± 0.0067 | 0.326 ± 0.018 |
| COc1ccc([C@@H]2CC(=O)c3c(O)cc(O[C@@H]4O[C@H](CO[C@@H]5O[C@@H](C)[C@H](O)[C@@H](O)[C@H]5O)[C@@H](O)[C@H](O)[C@H]4O)cc3O2)cc1O [Hesperidin] | 0.223 ± 0.0074 | 0.289 ± 0.016 | 0.251 ± 0.0089 | 0.205 ± 0.0089 | 0.177 ± 0.0064 | 0.145 ± 0.0031 | 0.22 ± 0.035 | 0.284 ± 0.06 | 0.188 ± 0.011 | 0.251 ± 0.034 | 0.521 ± 0.053 | 0.407 ± 0.0099 | 0.388 ± 0.028 |
| CCn1cc(C(=O)O)c(=O)c2cc(F)c(N3CCNCC3)cc21 [Norfloxacin] | 0.04437 ± 0.00025 | 0.0427 ± 0.00078 | 0.0398 ± 0.00098 | 0.0437 ± 0.00036 | 0.0398 ± 0.0006 | 0.0437 ± 0.00035 | 0.0546 ± 0.0041 | 0.0626 ± 0.0092 | 0.0581 ± 0.00065 | 0.0745 ± 0.015 | 0.0524 ± 0.0022 | 0.0551 ± 0.002 | 0.05117 ± 0.00047 |
| C=C1C(=O)O[C@H]2[C@H]1CC/C(C)=C/CC[C@@]1(C)O[C@@H]21 [Parthenolide] | 0.157 ± 0.0041 | 0.303 ± 0.0032 | 0.27 ± 0.0042 | 0.232 ± 0.014 | 0.185 ± 0.0044 | 0.157 ± 0.0078 | 0.155 ± 0.0046 | 0.269 ± 0.036 | 0.2 ± 0.0037 | 0.224 ± 0.022 | 0.488 ± 0.038 | 0.404 ± 0.013 | 0.316 ± 0.02 |
| O=C(NC(Cc1cc(=O)[nH]c2ccccc12)C(=O)O)c1ccc(Cl)cc1 (centres undefined) [Rebamipide] | 0.26 ± 0.0077 | 0.314 ± 0.015 | 0.259 ± 0.0053 | 0.211 ± 0.01 | 0.196 ± 0.0026 | 0.146 ± 0.0044 | 0.312 ± 0.035 | 0.435 ± 0.058 | 0.221 ± 0.0038 | 0.244 ± 0.011 | 0.484 ± 0.068 | 0.409 ± 0.012 | 0.368 ± 0.014 |
| O=C(O)CN(CCN(CC(=O)O)CC(=O)O)CCN(CC(=O)O)CC(=O)O [Pentetic acid] | 0.049 ± 0.00062 | 0.0429 ± 0.00085 | 0.03913 ± 0.00012 | 0.04467 ± 5.8e-05 | 0.0427 ± 0.00091 | 0.0607 ± 0.00086 | 0.115 ± 0.02 | 0.0868 ± 0.024 | 0.0936 ± 0.0035 | 0.0709 ± 0.0042 | 0.0804 ± 0.0038 | 0.0559 ± 0.0086 | 0.061 ± 0.001 |
| Nc1ncnc2c1ncn2C1OC(COP(=O)(O)O)C(O)C1O (centres undefined) [Adenosine 5'-monophosphate monohydrate] | 0.26 ± 0.015 | 0.32 ± 0.013 | 0.2658 ± 0.0011 | 0.237 ± 0.021 | 0.175 ± 0.0094 | 0.15 ± 0.0046 | 0.276 ± 0.078 | 0.336 ± 0.058 | 0.214 ± 0.0055 | 0.25 ± 0.071 | 0.569 ± 0.09 | 0.374 ± 0.033 | 0.363 ± 0.013 |
